PubChem BioAssay
Active and inactive are the calls of the source.

Key:
[1] = binders of probe aFSTL3 on microarray, primary screen, stem cell growth factor project, biochemical, small-molecule microarray, fluorescence 635/667 (AID 1064); details: higher = more signal;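 also: measures binding of the biotinylated anti-FSTL3 antibody to printed compounds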
[2] = binders from COS7 lysate, DM2A8 probe, primary screen, torsin A project, cell lysate, small-molecule microarray, fluorescence 635/667 (AID 1065); details: higher = more signal, COS7 lysate expressing mutant human TOR1A
[3] = binders of probe aFGF2 on microarray, primary screen, stem cell growth factor project, biochemical, small-molecule microarray, fluorescence 635/667 (AID 1067); details: higher = more signal;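 also: measures binding of biotinylated aFGF2 protein to printed compounds on slides; z-score merges feature fluorescence and signal-to-noise across triplicate slides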
[4] = binders of probe aFGF10 on microarray, primary screen, stem cell growth factor project, biochemical, small-molecule microarray, fluorescence 635/667 (AID 1071); details: higher = more signal;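 also: score merges 667 nm spot intensity and signal to noise from triplicate slides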
[5] = target: Neurogenic locus notch homolog protein 2 (Homo sapiens) (UniProt Q04721); assay: Notch2 binders on small-molecule microarrays, primary screen, biochemical, small-molecule microarray, 635 nm fluorescence, stem cell growth factors (AID 1073); details: Notch2 binding, higher = more signal
Chain of Neurogenic locus notch homolog protein 2 (Homo sapiens) (Q04721 whole entry, looked up, canonical isoform): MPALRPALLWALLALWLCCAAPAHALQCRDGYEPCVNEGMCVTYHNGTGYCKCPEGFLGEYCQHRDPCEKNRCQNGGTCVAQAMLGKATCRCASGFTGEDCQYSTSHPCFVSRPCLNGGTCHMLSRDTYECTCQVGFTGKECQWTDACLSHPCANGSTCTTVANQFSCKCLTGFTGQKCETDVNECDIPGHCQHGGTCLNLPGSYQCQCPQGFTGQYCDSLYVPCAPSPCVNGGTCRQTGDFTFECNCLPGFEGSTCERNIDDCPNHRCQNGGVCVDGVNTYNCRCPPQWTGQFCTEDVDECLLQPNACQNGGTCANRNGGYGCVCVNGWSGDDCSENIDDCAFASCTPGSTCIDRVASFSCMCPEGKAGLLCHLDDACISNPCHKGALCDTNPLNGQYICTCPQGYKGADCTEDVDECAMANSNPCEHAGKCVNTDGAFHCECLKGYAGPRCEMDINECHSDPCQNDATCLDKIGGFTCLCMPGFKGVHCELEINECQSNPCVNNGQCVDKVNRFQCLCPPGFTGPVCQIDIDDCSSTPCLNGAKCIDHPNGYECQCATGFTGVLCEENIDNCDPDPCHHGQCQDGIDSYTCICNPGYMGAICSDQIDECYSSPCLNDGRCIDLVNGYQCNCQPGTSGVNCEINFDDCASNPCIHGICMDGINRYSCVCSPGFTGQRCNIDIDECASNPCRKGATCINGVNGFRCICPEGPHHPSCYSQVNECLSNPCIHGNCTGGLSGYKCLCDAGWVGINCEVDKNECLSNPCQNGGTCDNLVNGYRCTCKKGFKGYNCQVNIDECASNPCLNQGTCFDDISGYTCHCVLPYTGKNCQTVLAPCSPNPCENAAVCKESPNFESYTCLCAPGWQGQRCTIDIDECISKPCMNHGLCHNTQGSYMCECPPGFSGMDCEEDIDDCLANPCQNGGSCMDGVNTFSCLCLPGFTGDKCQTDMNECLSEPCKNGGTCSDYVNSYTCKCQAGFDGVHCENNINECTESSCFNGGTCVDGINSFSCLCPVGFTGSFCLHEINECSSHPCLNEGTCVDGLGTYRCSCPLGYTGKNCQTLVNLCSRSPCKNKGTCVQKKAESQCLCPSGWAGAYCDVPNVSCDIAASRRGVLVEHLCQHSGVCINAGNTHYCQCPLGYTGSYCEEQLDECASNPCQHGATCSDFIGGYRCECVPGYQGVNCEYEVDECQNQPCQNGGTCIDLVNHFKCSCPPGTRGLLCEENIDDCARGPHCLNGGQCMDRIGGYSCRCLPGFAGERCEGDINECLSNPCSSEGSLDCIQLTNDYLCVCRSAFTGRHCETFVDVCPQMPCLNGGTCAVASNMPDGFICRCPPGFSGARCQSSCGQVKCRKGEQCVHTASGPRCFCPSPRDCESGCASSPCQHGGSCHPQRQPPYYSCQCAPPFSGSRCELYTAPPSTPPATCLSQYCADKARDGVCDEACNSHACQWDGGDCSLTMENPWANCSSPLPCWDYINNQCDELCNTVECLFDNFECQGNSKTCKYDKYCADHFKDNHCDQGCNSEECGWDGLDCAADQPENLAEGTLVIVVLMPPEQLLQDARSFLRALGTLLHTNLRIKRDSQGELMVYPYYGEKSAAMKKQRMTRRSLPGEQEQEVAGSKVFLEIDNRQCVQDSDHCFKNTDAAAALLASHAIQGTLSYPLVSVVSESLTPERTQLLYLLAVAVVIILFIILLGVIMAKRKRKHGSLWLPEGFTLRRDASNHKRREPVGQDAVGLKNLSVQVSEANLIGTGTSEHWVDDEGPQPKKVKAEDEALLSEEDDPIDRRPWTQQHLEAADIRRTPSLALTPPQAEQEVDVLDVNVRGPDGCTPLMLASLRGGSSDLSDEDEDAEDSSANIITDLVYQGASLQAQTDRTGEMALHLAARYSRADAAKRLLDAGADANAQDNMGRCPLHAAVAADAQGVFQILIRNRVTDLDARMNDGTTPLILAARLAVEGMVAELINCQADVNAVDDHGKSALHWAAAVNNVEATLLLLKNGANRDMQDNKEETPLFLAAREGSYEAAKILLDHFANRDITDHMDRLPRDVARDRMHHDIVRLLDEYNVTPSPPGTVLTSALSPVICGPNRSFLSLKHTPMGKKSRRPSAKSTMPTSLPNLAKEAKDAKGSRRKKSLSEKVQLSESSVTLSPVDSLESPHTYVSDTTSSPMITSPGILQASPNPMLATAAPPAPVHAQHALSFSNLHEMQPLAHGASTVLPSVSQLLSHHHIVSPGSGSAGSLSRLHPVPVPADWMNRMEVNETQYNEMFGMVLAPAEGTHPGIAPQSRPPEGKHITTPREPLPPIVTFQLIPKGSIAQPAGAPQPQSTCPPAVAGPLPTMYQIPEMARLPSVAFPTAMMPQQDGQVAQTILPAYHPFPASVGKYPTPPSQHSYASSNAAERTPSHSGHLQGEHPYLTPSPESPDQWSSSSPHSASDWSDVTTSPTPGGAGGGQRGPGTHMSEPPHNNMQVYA

[6] = target: Pro-neuregulin-1, membrane-bound isoform (Homo sapiens) (UniProt Q02297); assay: NRG1 binders on small-molecule microarrays, primary screen, psychiatric disease protein project, biochemical, small-molecule microarray, fluorescence 635/667 (AID 1075); details: NRG1 binding, 635 nm fluorescence, higher = more signal;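 also: score combines 667 nm spot fluorescence with signal to noise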
Chain of Pro-neuregulin-1, membrane-bound isoform (Homo sapiens) (Q02297 whole entry, looked up, the tested form may be a part, canonical isoform): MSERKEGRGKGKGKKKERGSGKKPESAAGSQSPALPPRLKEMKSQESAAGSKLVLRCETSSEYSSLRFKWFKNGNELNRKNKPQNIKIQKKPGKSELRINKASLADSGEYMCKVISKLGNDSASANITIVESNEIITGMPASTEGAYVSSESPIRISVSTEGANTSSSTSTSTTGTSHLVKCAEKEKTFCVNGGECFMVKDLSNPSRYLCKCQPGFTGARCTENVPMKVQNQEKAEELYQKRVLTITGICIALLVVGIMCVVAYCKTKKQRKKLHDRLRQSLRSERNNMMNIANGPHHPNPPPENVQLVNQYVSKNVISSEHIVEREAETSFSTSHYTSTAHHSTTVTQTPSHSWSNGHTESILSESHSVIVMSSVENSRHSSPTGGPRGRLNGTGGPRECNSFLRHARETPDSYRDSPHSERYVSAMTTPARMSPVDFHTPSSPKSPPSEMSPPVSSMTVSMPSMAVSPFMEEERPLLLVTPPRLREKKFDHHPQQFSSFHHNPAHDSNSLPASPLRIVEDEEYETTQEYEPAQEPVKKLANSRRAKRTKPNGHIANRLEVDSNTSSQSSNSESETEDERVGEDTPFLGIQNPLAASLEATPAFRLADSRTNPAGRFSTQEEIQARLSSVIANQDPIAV

[7] = tested on: Neuregulin-1 EGF-like domain; assay: binders of neuregulin-1 EGF-like domain, primary screen, biochemical, small-molecule microarray, 635 nm fluorescence (AID 1081); details: small-molecule microarray binding, higher = more signal;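 also: binding of the protein to compounds printed on small-molecule microarray slides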
[8] = FRG1 promoter luciferase signal modulators, primary screen, FRG1 inhibition for FSHD, cell-based, C2C12 myotubes, firefly/Renilla luciferase, luminescence (AID 1084); details: higher = more signal, called active from +8 up or from −8 down
[9] = binders of probe aFST on microarray, primary screen, stem cell growth factor project, biochemical, small-molecule microarray, fluorescence 635/667 (AID 1086); details: higher = more signal;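 also: score merges 667 nm fluorescence with signal-to-noise of each printed compound spot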
[10] = binders of probe aHhip on microarray, primary screen, stem cell growth factor project, biochemical, small-molecule microarray, fluorescence 635/667 (AID 1087); details: higher = more signal;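 also: score merges spot fluorescence at 667nm with spot signal to noise ratio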
[11] = tested on: PRMT1 (protein arginine N-methyltransferase 1); assay: PRMT1 binders on small-molecule microarrays, primary screen, biochemical, small-molecule microarray, 635 nm fluorescence (AID 1088); details: small-molecule microarray binding, higher = more signal;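 also: binding of Prmt1 protein to compounds spotted on small-molecule microarray slides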
[12] = yeast growth modulation, basal conditions, primary screen, YJM789 clinical isolate, OD600, 24 h (AID 1089);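 also: growth of clinical yeast isolate S. cerevisiae YJM 789 seeded 1000 cells per well; test concentration not given here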; details: S. cerevisiae YJM789 growth, higher = more signal, called active from +8 up or from −8 down
[13] = fission yeast growth modulation, primary screen, strain 972, OD600, 24 h, no modulator (AID 1090);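 also: basal condition with compound alone and no growth modifier present; test concentration not given here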; details: S. pombe 972 growth, higher = more signal, called active from +8 up or from −8 down
[14] = S. cerevisiae growth modulation with rapamycin, primary screen, strain BY4716, OD600, 96 h (AID 1091); details: higher = more signal, called active from +8 up or from −8 down; also: test concentration not given here
[15] = target: Torsin-1A-interacting protein 2 (Homo sapiens) (UniProt Q8NFQ8); assay: LULL1 binders on small-molecule microarray, primary screen, cell lysate, human LULL1 lysate, 635/667 nm fluorescence (AID 1092); details: hLULL1 lysate binding, 635 nm fluorescence, higher = more signal;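 also: probe is lysate of COS7 cells overexpressing human LULL1; score merges per-feature 667 nm fluorescence with signal-to-noise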
Chain of Torsin-1A-interacting protein 2 (Homo sapiens) (Q8NFQ8 whole entry, looked up): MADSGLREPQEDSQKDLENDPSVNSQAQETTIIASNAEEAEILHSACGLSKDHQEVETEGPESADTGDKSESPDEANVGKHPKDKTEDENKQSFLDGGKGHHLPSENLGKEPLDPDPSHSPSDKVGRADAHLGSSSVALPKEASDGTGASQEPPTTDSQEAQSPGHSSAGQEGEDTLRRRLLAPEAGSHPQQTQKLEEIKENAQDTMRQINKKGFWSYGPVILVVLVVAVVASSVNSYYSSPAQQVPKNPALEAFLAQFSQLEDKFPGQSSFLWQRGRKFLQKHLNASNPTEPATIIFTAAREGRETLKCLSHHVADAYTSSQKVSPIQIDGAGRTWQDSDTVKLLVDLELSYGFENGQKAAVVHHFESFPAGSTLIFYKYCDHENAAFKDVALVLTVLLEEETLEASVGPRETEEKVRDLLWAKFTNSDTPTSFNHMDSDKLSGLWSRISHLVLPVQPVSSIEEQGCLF

[16] = E. coli growth modulation, two-sided OD650, primary screen, E. coli filamentation project, strain DRC41, 24 h (AID 1093); details: OD650, 24 h, higher = more signal, called active from +8 up or from −8 down;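 also: MC1000 strain lacking acrAB efflux and sulA so SOS filamentation is blocked; test concentration not given here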
[17] = small-molecule microarray binders of probe aLefty2, primary screen, biochemical, biotinylated probe, 635/667 nm fluorescence (AID 1094); details: higher = more signal;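 also: score merges spot fluorescence near 667 nm with spot signal-to-noise ratio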
[18] = tested on: Noggin (protein binding on small-molecule microarray); assay: Noggin binders on small-molecule microarray, primary screen, biochemical, 635/667 nm fluorescence (AID 1095); details: 635 nm fluorescence, higher = more signal;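 also: score merges 667 nm feature fluorescence with signal to noise over triplicate slides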
[19] = target: Neurogenic locus notch homolog protein 3 (Homo sapiens) (UniProt Q9UM47); assay: NOTCH3 binders on small-molecule microarray, primary screen, biochemical, 635/667 nm fluorescence (AID 1096); details: NOTCH3 binding, 635 nm fluorescence, higher = more signal
[20] = small-molecule microarray binders of probe aEGFR, primary screen, biochemical, biotinylated probe, 635/667 nm fluorescence (AID 1097); details: higher = more signal;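 also: probe is a biotinylated anti-EGFR antibody binding compounds printed on slides; score combines fluorescence near 667 nm and signal to noise of each spot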

Row | Structure (SMILES) | composite z-score [1] | composite z-score [2] | composite z-score [3] | composite z-score [4] | composite z-score [5] | composite z-score [6] | composite z-score [7] | z-score [8] | composite z-score [9] | composite z-score [10] | composite z-score [11] | z-score [12] | z-score [13] | z-score [14] | composite z-score [15] | z-score [16] | composite z-score [17] | composite z-score [18] | composite z-score [19] | composite z-score [20]
1 | O=C1C[C@@H](O)[C@@H](O)[C@@H]2[C@@H]3C(=O)N(c4ccc(F)cc4F)C(=O)[C@@H]3CC[C@@H]12 | -0.416 | 0.267 | -0.122 | 0.315 | 0.627 | 0.0489 | 0.823 | 0.25 (inactive) | 0.153 | 0.144 | 0.306 | -0.168 (inactive) | -0.413 (inactive) | -0.0694 (inactive) | 0.662 | 0.315 (inactive) | 0.0424 | 0.438 | 0.65 | -0.109
2 | C#C[C@@H](CC)O[Si](C#Cc1ccc(Oc2ccccc2)cc1)(C(C)C)C(C)C | -0.321 | 0.438 | -0.201 | 0.247 | 0.824 | 0.108 | 0.0426 | 0.364 (inactive) | 0.168 | -0.0193 | 1.29 | 0.356 (inactive) | -0.951 (inactive) | 1 (inactive) | 0.964 | -0.44 (inactive) | -0.152 | 0.269 | 0.916 | -0.0028
3 | COc1ccc(O[C@H]2C=C[C@@H](c3ccccc3)O[C@@H]2COC(=O)CCC(C)=NOCC[C@@H]2C=C[C@H](OC(C)=O)[C@@H](COC(C)=O)O2)cc1 | -0.19 | 0.779 | -0.0363 | -0.171 | -0.086 | 0.0028 | -0.183 | 1.04 (inactive) | 0.406 | 0.305 | 0.135 | -0.209 (inactive) | 0.951 (inactive) | 1.62 (inactive) | 1.69 | -0.211 (inactive) | 0.113 | 0.476 | 0.319 | -0.039
4 | CC(=O)OC[C@H]1O[C@@H](ON=C(C)CCN2CCc3nc(-c4ccccc4)c(-c4ccccc4)cc3C2)[C@H](OC(C)=O)[C@@H](OC(C)=O)[C@@H]1OC(C)=O | -0.209 | 0.217 | -0.213 | 0.958 | 1.11 | 0.817 | 0.992 | 0.66 (inactive) | 0.473 | 0.21 | 1.51 | 0.0264 (inactive) | -1.03 (inactive) | -3.53 (inactive) | 2.27 | -0.395 (inactive) | 0.0754 | 0.591 | 1.09 | 0.0291
5 | CC(=O)OC[C@H]1O[C@H](C#CCCCc2ccccc2)C=C[C@@H]1OC(C)=O | -0.0129 | 0.105 | -0.083 | 0.73 | 0.2 | 0.505 | 0.765 | -0.13 (inactive) | -0.206 | 0.351 | 0.351 | 0.458 (inactive) | -19.5 (active) | -0.967 (inactive) | 1.01 | 0.0065 (inactive) | -0.239 | 0.66 | 0.389 | -0.0703
6 | O=C1C[C@]2(c3ccc([N+](=O)[O-])cc3)C(=O)N(CCN3CCOCC3)c3cc(CO)ccc3[C@H]2N1CC12CC3CC(CC(C3)C1)C2 | -0.0111 | -0.624 | -0.103 | -0.164 | -0.35 | 1.38 | -0.273 | 0.103 (inactive) | 0.337 | 0.312 | -0.286 | -1.31 (inactive) | -0.324 (inactive) | -2.77 (inactive) | 1.81 | 0.679 (inactive) | 0.0023 | -0.323 | 0.111 | -0.156
7 | CCOC(=O)CCN1C(=O)[C@H]2[C@H]3[C@H](O)C=CC(=O)[C@@H]3CC[C@H]2C1=O | -0.619 | 0.153 | -0.108 | 0.408 | 0.25 | 0.262 | -0.0122 | -0.451 (inactive) | -0.0371 | -0.374 | 0.0492 | 0.595 (inactive) | 0.361 (inactive) | 1.42 (inactive) | 0.215 | 0.399 (inactive) | -0.239 | 0.641 | 0.629 | 0.0439
8 | COc1ccc([Si](C)(C)[C@H]2[C@H](CC(=O)N3CCC[C@H]3CO)O[C@@]3(C(=O)N(Cc4cccc(N5C(=O)COc6ccccc65)c4)c4ccccc43)[C@@H]2C)cc1 | -0.126 | 0.149 | -0.0148 | 0.893 | 0.308 | 0.563 | 0.983 | -4.78 (inactive) | -0.0678 | -0.0994 | 1.41 | -2.58 (inactive) | -0.769 (inactive) | -0.827 (inactive) | 2.25 | 1.43 (inactive) | -0.166 | 1.61 | 1.14 | -0.142
9 | CC(CCN1CCc2nc(-c3ccccc3)c(-c3ccccc3)cc2C1)=NOC(C)CN1CCCCc2nc(C)c(C)cc21 (stereo not given) | -0.16 | -0.0309 | -0.0398 | 0.476 | 0.519 | 0.657 | 0.885 | 1.1 (inactive) | 0.465 | 0.115 | 0.948 | -1.03 (inactive) | -3.01 (inactive) | -3.08 (inactive) | 1.53 | 0.74 (inactive) | -0.0813 | 0.454 | 0.905 | -0.0565
10 | CO[C@@H]1COC(=O)CCC[C@@H](C)[C@H](OC)COC(=O)CCC[C@H]1C | -0.298 | 0.743 | -0.0982 | 0.219 | 0.633 | -0.63 | 0.176 | 0.462 (inactive) | 0.561 | 0.369 | 0.408 | 0.376 (inactive) | 0.852 (inactive) | 0.294 (inactive) | -0.431 | -0.0526 (inactive) | -0.234 | 0.6 | 0.636 | -0.0967
